Measured values reported in PubChem BioAssay AID1159580 (chemical genetic matrix, 2015).
The whole screen tested about 5,500 compounds, of which about 2,000 (36%) were called active. Another 18% or so got no clear call; they are omitted. Cut-off read from the data, not from the text of the source: active = normalized growth mostly below about 0.91 (no sharp cut-off); inconclusive = no clear call, values can overlap the other calls; inactive = mostly above about 0.92. The list shows a part of the results.

Assay: chemical genetic growth profiling, strain panel (AID 1159580);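 note: tested at 20 µM; growth read once vehicle control cultures reached saturation at 30 °C; 1 = growth at the plate median or of vehicle wells; lower values mean less growth of the strain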
Conditions: growth OD

Measured: normalized growth

Nc1ccc(C(=O)O)cc1
inactive: S. cerevisiae deletion strains, locus YJR066W, strain TOR1, active compounds read low 0.968 | S. cerevisiae deletion strains, locus YJR075W, strain HOC1, active compounds read low 1.01 | S. cerevisiae deletion strains, locus YKL009W, strain mrt4, active compounds read low 1.02 | S. cerevisiae deletion strains, locus YKL068W, active compounds read low 0.993 | S. cerevisiae deletion strains, locus YKL085W, strain MDH1 (second series), active compounds read low 0.998 | S. cerevisiae deletion strains, locus YKL085W, strain MDH1, active compounds read low 0.998 | S. cerevisiae deletion strains, locus YKL160W, strain elf1, active compounds read low 1.03 | S. cerevisiae deletion strains, locus YKL190W, strain CNB1, active compounds read low 0.996 | S. cerevisiae deletion strains, locus YKR001C, strain vps1, active compounds read low 1.01 | S. cerevisiae deletion strains, locus YKR026C, strain gcn3, active compounds read low 1.04 | S. cerevisiae deletion strains, locus YKR091W, strain srl3, active compounds read low 1.02 | S. cerevisiae deletion strains, locus YLL001W, strain dnm1, active compounds read low 1.03 | S. cerevisiae deletion strains, locus YLL026W, active compounds read low 1.04 | S. cerevisiae deletion strains, locus YLL041C, strain sdh2, active compounds read low 1.02 | S. cerevisiae deletion strains, locus YLR027C, strain aat2, active compounds read low 1.02 | S. cerevisiae deletion strains, locus YLR039C, strain RIC1, active compounds read low 0.996 | S. cerevisiae deletion strains, locus YLR058C, strain SHM2, active compounds read low 1.01 | S. cerevisiae deletion strains, locus YLR102C, strain apc9, active compounds read low 1.01 | S. cerevisiae deletion strains, locus YLR113W, strain HOG1, active compounds read low 1.01 | S. cerevisiae deletion strains, locus YLR221C, strain rsa3, active compounds read low 1.02 | S. cerevisiae deletion strains, locus YLR258W, strain gsy2, active compounds read low 1.01 | S. cerevisiae deletion strains, locus YLR262C, strain YPT6 (second series), active compounds read low 1.02 | S. cerevisiae deletion strains, locus YLR262C, strain YPT6, active compounds read low 1.07 | S. cerevisiae deletion strains, locus YLR268W, strain sec22, active compounds read low 1.02 | S. cerevisiae deletion strains, locus YLR320W, strain mms22, active compounds read low 1.01 | S. cerevisiae deletion strains, locus YLR330W, strain CHS5, active compounds read low 1.01 | S. cerevisiae deletion strains, locus YLR342W, strain FKS1 (second series), active compounds read low 1.02 | S. cerevisiae deletion strains, locus YLR342W, strain FKS1, active compounds read low 1.05 | S. cerevisiae deletion strains, locus YLR357W, strain rsc2, active compounds read low 1.03 | S. cerevisiae deletion strains, locus YLR370C, strain arc18, active compounds read low 1.02 | S. cerevisiae deletion strains, locus YLR371W, strain rom2, active compounds read low 1.01 | S. cerevisiae deletion strains, locus YLR384C, strain iki3, active compounds read low 1.01 | S. cerevisiae deletion strains, locus YLR418C, strain cdc73, active compounds read low 1.03 | S. cerevisiae deletion strains, locus YML016C, strain PPZ1, active compounds read low 1.01 | S. cerevisiae deletion strains, locus YML032C, strain rad52, active compounds read low 1.01 | S. cerevisiae deletion strains, locus YML120C, strain ndi1, active compounds read low 1.04 | S. cerevisiae deletion strains, locus YML124C, strain tub3, active compounds read low 1.01 | S. cerevisiae deletion strains, locus YMR058W, strain fet3, active compounds read low 1.04 | S. cerevisiae deletion strains, locus YMR078C, strain ctf18, active compounds read low 1.02 | S. cerevisiae deletion strains, locus YMR125W, strain sto1, active compounds read low 1.01 | S. cerevisiae deletion strains, locus YMR129W, active compounds read low 1.03 | S. cerevisiae deletion strains, locus YMR205C, strain PFK2, active compounds read low 1.03 | S. cerevisiae deletion strains, locus YMR223W, strain ubp8, active compounds read low 1.01 | S. cerevisiae deletion strains, locus YMR231W, strain pep5, active compounds read low 1.02 | S. cerevisiae deletion strains, locus YMR263W, strain SAP30, active compounds read low 1 | S. cerevisiae deletion strains, locus YMR307W, strain GAS1, active compounds read low 1.05 | S. cerevisiae deletion strains, locus YNL067W, strain RPL9B, active compounds read low 1 | S. cerevisiae deletion strains, locus YNL071W, strain lat1, active compounds read low 1.01 | S. cerevisiae deletion strains, locus YNL183C, strain NPR1, active compounds read low 0.953 | S. cerevisiae deletion strains, locus YNL209W, strain ssb2, active compounds read low 1.02 | S. cerevisiae deletion strains, locus YNL233W, strain BNI4, active compounds read low 1.01 | S. cerevisiae deletion strains, locus YNL248C, strain rpa49, active compounds read low 1.05 | S. cerevisiae deletion strains, locus YNL250W, strain rad50, active compounds read low 1.01 | S. cerevisiae deletion strains, locus YNL271C, strain bni1, active compounds read low 1.03 | S. cerevisiae deletion strains, locus YNL298W, strain CLA4, active compounds read low 1.01 | S. cerevisiae deletion strains, locus YNL307C, strain MCK1, active compounds read low 1.01 | S. cerevisiae deletion strains, locus YNL322C, strain KRE1 (second series), active compounds read low 1.01 | S. cerevisiae deletion strains, locus YNR049C, strain mso1, active compounds read low 1.02 | S. cerevisiae deletion strains, locus YNR052C, strain pop2, active compounds read low 1 | S. cerevisiae deletion strains, locus YOL006C, strain TOP1, active compounds read low 1.06 | S. cerevisiae deletion strains, locus YOL012C, strain htz1 2.07 | S. cerevisiae deletion strains, locus YOL147C, strain pex11, active compounds read low 1.01 | S. cerevisiae deletion strains, locus YOR001W, strain rrp6, active compounds read low 1.05 | S. cerevisiae deletion strains, locus YOR061W, strain CKA2, active compounds read low 1.01 | S. cerevisiae deletion strains, locus YOR069W, strain VPS5, active compounds read low 1.01 | S. cerevisiae deletion strains, locus YOR070C, strain gyp1, active compounds read low 1.01 | S. cerevisiae deletion strains, locus YOR080W, strain dia2, active compounds read low 1.04 | S. cerevisiae deletion strains, locus YOR083W, strain WHI5, active compounds read low 1.05 | S. cerevisiae deletion strains, locus YOR106W, strain vam3, active compounds read low 1.04 | S. cerevisiae deletion strains, locus YOR136W, strain idh2, active compounds read low 1.02 | S. cerevisiae deletion strains, locus YOR144C, strain elg1, active compounds read low 1.01 | S. cerevisiae deletion strains, locus YOR184W, strain ser1, active compounds read low 1.02 | S. cerevisiae deletion strains, locus YOR231W, strain MKK1, active compounds read low 1.01 | S. cerevisiae deletion strains, locus YOR265W, strain rbl2, active compounds read low 1.01 | S. cerevisiae deletion strains, locus YOR270C, strain vph1, active compounds read low 1.07 | S. cerevisiae deletion strains, locus YOR290C, strain snf2, active compounds read low 1.01 | S. cerevisiae deletion strains, locus YOR316C, strain cot1, active compounds read low 1.01 | S. cerevisiae deletion strains, locus YPL051W, strain arl3, active compounds read low 1.04 | S. cerevisiae deletion strains, locus YPL078C, strain atp4, active compounds read low 1.05 | S. cerevisiae deletion strains, locus YPL106C, strain sse1, active compounds read low 1.03 | S. cerevisiae deletion strains, locus YPL240C, strain hsp82, active compounds read low 1.01 | S. cerevisiae deletion strains, locus YPL256C, strain CLN2, active compounds read low 1.02 | S. cerevisiae deletion strains, locus YPR119W, strain clb2, active compounds read low 1 | S. cerevisiae deletion strains, locus YPR141C, strain kar3, active compounds read low 1.01 | S. cerevisiae deletion strains, locus YPR163C, strain tif3, active compounds read low 1.02 | S. cerevisiae deletion strains, locus YPR167C, strain met16, active compounds read low 1.02 | S. cerevisiae deletion strains, strain wtn01, active compounds read low 1.02 | S. cerevisiae strains, strain wild type, active compounds read low 1
